Assay outcomes: PubChem BioAssay, National Center for Advancing Translational Sciences (NCATS)
Abeta yeast res – qHTS for compounds that reverse cellular toxicity of Amyloid beta (A-beta) peptide in yeast: Primary Screen; Potency, µM (doses to about 46.1 µM), most hits filed as activators; yeast expressing A-beta42, growth rescue, OD600, 48 h; response scale: 0% DMSO, 100% iron-clioquinol control; 0.063% of 410,000 active; further: nearly all actives have a fitted effect of over 55% in size
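Growth rescue measured by 600 nm absorbance after 48 h yeast culture at 30 C with compound. Values normalized between DMSO and an equimolar ferric chloride plus clioquinol control.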
Vif-A3F inh – qHTS for Inhibitors of Vif-A3F Interactions: qHTS. HeLa A3F-eYFP + Vif (tagged APOBEC3F with the HIV-1 protein that degrades it), YFP fluorescence increase. Potency, µM (titrated, usually from 46.1 µM), without a hit: top-dose activity, negative = active. 0.2% of 390,000 active; further: % of control where 0% means no effect; nearly all actives have a fitted effect of over 65% in size
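HeLa cells stably expressing Vif plus C-terminally eYFP-tagged A3F were seeded, incubated overnight at 37 deg C, dosed with compound, incubated overnight again at 37 deg C. Yellow fluorescence (Ex 488/Em 500-530) reported blocked Vif-mediated A3F-eYFP degradation.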
GRP78 ERSR act – qHTS for Inducers of the Endoplasmic Reticulum Stress Response (ERSR) in Human Glioma: qHTS; Potency, µM, for the others: at the top dose activation, hits mostly activators; 0.02% of 420,000 active; U87-MG GRP78 promoter luciferase reporter, 16 h; further: series mostly up to about 76 µM; % of control where 0% means no effect; nearly all actives have a fitted effect of over 35% in size
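Stably transfected U87-MG glioma cells carrying a GRP78-based luciferase sensor; 16 h compound incubation. Luminescence end-point read 10 min after Bright-Glo addition at room temperature.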
FUS suppressor – qHTS for Suppressors of FUS Proteinopathy: Primary screen using FUS-linked yeast assay. S. cerevisiae FUS-expressing, growth rescue, OD600, 24 h. 0.24% of 390,000 active. Potency, µM (titrated, usually from 76.6 µM), actives largely listed as activators;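 further: plate controls were DMSO vehicle for no effect and reference control for full effect; nearly all actives have a fitted effect of over 55% in size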
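Read-out: OD at 600 nm after 24hr at 30C, reporting rescue of FUS-induced yeast toxicity. Cells at OD 0.005 in galactose (2%) minimal medium; compounds tested in a dilution series; CP55940 titration from 92uM final as control.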
PINK1 expr mod – A Quantitative High throughput Screen to Identify Chemical Modulators of PINK1 Expression; PINK1 immunofluorescence, high-content cytometry, 24 h; Potency, µM (top dose mostly 76.6 µM), inactives show at the top dose activation (PINK1 increase), hits mostly activators; 0.2% of 410,000 active; AID 624263, 2012; active means well fitted activation curve with a large enough effect; inconclusive means small, poorly fitted or top-dose-only effect; cell line not stated here; further: % of control where 0% means no effect; nearly all actives have a fitted effect of over 65% in size
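Decision-based qHTS: stable cells, 24 h exposure to five compound concentrations, CCCP as control. Fixed cells stained for PINK1 plus nuclear, mitochondrial and cell markers, cytometer read.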
Vif-APOBEC3G blk – qHTS for Inhibitors of Vif-A3G Interactions: qHTS; 0.076% of 410,000 active; HeLa A3G-eYFP + Vif (tagged APOBEC3G with the HIV-1 protein that degrades it), YFP fluorescence, overnight; Potency, µM (titrated, usually from 46.1 µM), for inactives: at the highest dose activity, negative = active, most hits filed as inhibitors; further: on the % scale 0 is the no-effect control and ±100 the full control effect; nearly all actives have a fitted effect of over 60% in size
Target sequence (Q9HC16 whole entry, looked up): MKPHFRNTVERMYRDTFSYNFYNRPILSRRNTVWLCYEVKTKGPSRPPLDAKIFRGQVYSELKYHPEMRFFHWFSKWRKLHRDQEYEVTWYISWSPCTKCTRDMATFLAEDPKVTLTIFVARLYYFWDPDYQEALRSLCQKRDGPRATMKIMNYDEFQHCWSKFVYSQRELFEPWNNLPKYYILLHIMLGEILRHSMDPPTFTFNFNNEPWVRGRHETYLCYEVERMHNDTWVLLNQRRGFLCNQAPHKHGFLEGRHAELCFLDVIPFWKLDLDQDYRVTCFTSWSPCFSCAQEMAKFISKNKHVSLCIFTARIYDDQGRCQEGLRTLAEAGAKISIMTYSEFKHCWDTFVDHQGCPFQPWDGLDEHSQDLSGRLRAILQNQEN
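HeLa cells stably expressing Vif and C-terminally eYFP-tagged A3G, seeded overnight at 37 deg C, then exposed to compound by pintool overnight at 37 deg C. Rise in yellow fluorescence (Ex 488/Em 500-530, Acumen) marks blocked Vif-driven A3G degradation.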
Active calls of the source: *; i = inactive; ? = inconclusive; · = not tested or not shown; [ ] = remark or other dose. Rows were chosen to be rich in hits. Some 0.69% of all compounds tested hit in one or more screens of this group. Unless noted, the call rests on the fitted dose curve; in most records, active means well fitted curve in the direction sought with a large enough effect; inconclusive means small, poorly fitted or top-dose-only effect, or another doubt; inactive means no such curve, though single readings can be large; an effect the other way counts as inactive or inconclusive. Potency means the concentration at half of the fitted maximal effect.

SMILES	Abeta yeast res	Vif-A3F inh	GRP78 ERSR act	FUS suppressor	PINK1 expr mod	Vif-APOBEC3G blk
COC(=O)c1cc(NC(=O)Cn2nc(-c3ccccc3)c3c(c2=O)CCCC3)cc(C(=O)OC)c1	i	5%	-3%	i	2%	1%
CCC(C)Sc1cc(-c2nc3cc(C)ccn3c2NC2CCCCC2)ccc1OC (stereo not given)	i	?	1%	?	13µM*	?
O=c1ccc2ccc(O)c(O)c2o1	·	·	41µM*	·	·	·
COCCCN=C(c1ccco1)n1c(=S)nc(-c2ccco2)n(CCCOC)c1=S	i	-3%	5%	28µM*	0%[38.3 µM]	1%
COc1cc(=O)n2c(c1C(=O)NCc1ccsc1)CCN(Cc1nc3ccccc3[nH]1)CC2	·	·	0%	·	2%	·
N#C/C(=C/c1ccccc1)C(=O)NCc1ccccc1	i	-37%	?	i	6%	-16%
Cc1cccc(NC(=O)Cc2coc3ccc4ccccc4c23)n1	i	4%	-4%	i	11µM*	-20%
Cc1ccc(C)n1-c1sccc1C(=O)O	i	-6%	-5%	13µM*	0%	2%
S=c1[nH]c2ccccc2n1Cc1ccccc1	11µM*	-3%	-1%	i	9%	-18%
CSc1nc(C(=O)N2CCc3c(cnc(C)c3CNC(=O)c3ccc4c(c3)OCO4)C2)cs1	·	·	-6%	·	0%	·
CCCCc1nnc(SCC(=O)Nc2nccs2)n1C	i	-5%	-2%	i	0%	-11%
O=C(CN1C(=O)S/C(=C\c2cc(Cl)c(O)c(Cl)c2)C1=O)Nc1ccccc1	i	13µM*	5%	i	1%	?
O=C(NCc1nc2ccccc2[nH]1)C1=C[C@H](C2CCCCC2)C[C@H](OCCCCO)O1	i	-4%	-5%	i	2%	-6%
CCOC(=O)c1c(C)[nH]c(C(=O)CN2C(=O)NC3(CCCC3)C2=O)c1C	i	10%	2%	i	6%	-4%
Cc1ccc(COC[C@H](CC(C)C)N2CCN(C(=O)c3cccc(C(F)(F)F)c3)CCC2=O)cc1	i	·	·	4.5µM*	25%	·
Cc1sc2ncn(CC(=O)N3CCN(c4cccc(Cl)c4)CC3)c(=O)c2c1S(=O)(=O)N1CCC(C)CC1	i	-4%	-2%	25µM*	1%	-5%
COc1cccc(Cn2cnc3c(cnn3C(C)(C)C)c2=O)c1	·	·	-2%	·	·	-1%
Cc1ccc(CN2C[C@H](Sc3ccccn3)C[C@H]2C(=O)Nc2ccc3sc(C)nc3c2)s1	·	·	-2%	·	0%	·
CN1CCN(C2=CC3=CC(=C(C#N)C#N)CCC3CC2)CC1 (stereo not given)	i	-18%	-5%	i	?	-1%
CC(=O)/C(N=Nc1nc2c([nH]1)c(=O)n(C)c(=O)n2C)=C(\C)O	i	-3%	-1%	2.2µM*	2%	0%
CC1CCN(c2ccc3c(c2)S(=O)(=O)c2cccc(C(=O)NCc4ccc(F)cc4)c2C3=O)CC1	i	?	-4%	i	2%	-12%
Cc1ccc2oc(/N=C(\N)NC(=O)C(C)(C)C)nc2c1	i	22µM*	-14%	i	4%	4%
CC1Cc2ccccc2N1C(=S)NC1CCCC1 (stereo not given)	13µM*	-7%	4%	i	0%	0%
O=C(c1ccccc1)N1CCC(c2nc(-c3ccc(S(=O)(=O)N4CCOCC4)cc3)no2)CC1	i	-12%	-5%	i	1%	0%
O=C1c2ccccc2NC(c2cn[nH]c2-c2ccc(Cl)cc2)N1O (stereo not given)	i	0%	-6%	25µM*	2%	-8%
SMILES	Abeta yeast res	Vif-A3F inh	GRP78 ERSR act	FUS suppressor	PINK1 expr mod	Vif-APOBEC3G blk
CCOC(=O)[C@]12CCCC=C1N(Cc1ccc(Cl)cc1Cl)C(=O)[C@H](CC(=O)N1CCN(C(=O)c3ccco3)CC1)C2	i	·	·	18µM*	0%	·
Cc1ccccc1NC(=O)c1sc2nc3c(c(-c4ccco4)c2c1N)CCC3	i	?	-7%	i	6%	13µM*
CCN1CCCC1CNC(=O)c1cnn(-c2ncc3c(n2)-c2ccc(OC)cc2CC3)c1C1CC1 (stereo not given)	·	·	-5%	·	0%	·
CN(CC(=O)Nc1cccc(F)c1)C(=O)c1ccc(N2CCOCC2)c([N+](=O)[O-])c1	i	2%	-3%	i	0%	1%
COCc1ccc(CN2CCOc3ccc(C4=Cc5ccccc5C4)cc3C2)o1	·	·	3%	·	1%	·
COC(=O)c1c(NC(=O)C2(C)Cc3ccccc3C(=O)O2)sc2c1CCCC2 (stereo not given)	i	2%	-1%	4µM*	4%[38.3 µM]	0%
COCC1=C(C(=O)OC(C)OC(=O)OC(C)C)N2C(=O)C(NC(=O)/C(=N/OC)c3csc(N)n3)[C@H]2SC1 (stereo not given in full)	·	·	-3%	·	·	·
CC(C)(C)OC(=O)NCc1ccc(NC(=O)c2nc[nH]c2C(=O)NCCN(CCNC(=O)c2[nH]cnc2C(=O)Nc2ccc(CNC(=O)OC(C)(C)C)cc2)CCNC(=O)c2[nH]cnc2C(=O)Nc2ccc(CNC(=O)OC(C)(C)C)cc2)cc1	i	6%	-3%	8.9µM*	0%	2%
Cc1cc(Br)ccc1NC(=S)NCCc1ccccc1	11µM*	-7%	-2%	i	0%	-2%
COc1cccc(CNC(=O)c2cc3c(c(-c4cccc(-c5cccc(C#N)c5)c4)n2)[C@H](CCO)N(S(=O)C(C)(C)C)C3)c1 (stereo not given in full)	i	·	-4%	22µM*	0%	-4%
COc1ccc(CN2CCOc3ccc(C(O)c4cccnc4)cc3C2)c(OC)c1OC (stereo not given)	·	·	-6%	·	0%	·
Cc1csc(NC(=O)CCC(=O)N(CC(=O)NC2CCCC2)Cc2ccccc2)n1	i	11µM*	?	i	3%	?
CCOC(=O)c1c(NC(=O)c2cc(=O)c3c(C)cc(C)cc3o2)sc2c1CCC2	i	-6%	-1%	i	32µM*	-7%
CC1(C)CC(=O)C2=C(C1)NC(SCC(=O)Nc1ccccc1)=C(C#N)C21CCCCC1	i	-5%	-6%	i	?	0%
C[n+]1c(-c2ccccc2)cc2c(=Cc3ccc([N+](=O)[O-])cc3)c3ccccc3n21	i	3%	-8%	·	4.5µM*	-9%
